Screens (PubChem BioAssay)
Compounds with a hit are over-represented: about 3.4% of the library has one in this group of screens.
Mcl-1 Bim block – inhibitors of Bim-Mcl-1 interaction, human. Q07820. Bead-based flow cytometry, Bim peptide-Mcl-1 binding. inhibition, % at 10 µM. hit rate 0.1% among 190,000; in the data active = inhibition above about 40%
14-3-3 Bad PPI – disrupts binding of bovine 14-3-3 zeta to phospho-Bad peptide | inhibition, % at 21.7 µM | P63103 | TR-FRET 14-3-3zeta/Dy647-pBad peptide displacement, 1 h | AID 781 | hit rate 0.71% among 220,000;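 active = inhibition above about 70%, limit read from the data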
eIF4E-4G inh – blocks eIF4E binding to eIF4G | hit rate 0.37% among 220,000 | TR-FRET eIF4E-eIF4GI(517-606) binding, 2 h | inhibition, % at 21.7 µM | P63073+Q04637
Mcl1 Noxa PPI – disrupts binding of human Mcl-1 to Noxa peptide; AID 1022; TR-FRET Mcl-1/Noxa peptide binding, 2 h; inhibition, % at 21.7 µM; Q07820; hit rate 1.5% among 220,000;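 active = compounds that cut the protein-peptide binding signal by more than 50% relative to plate controls in a single-dose test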;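 also: His-tagged Mcl-1 with rhodamine Noxa BH3 peptide and terbium anti-His antibody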
Mcl1 Bid PPI – disrupts binding of human Mcl-1 to Bid peptide; inhibition, % at 21.7 µM; Q07820; TR-FRET Mcl-1/Bid-Dy647 peptide binding, 1536-well; hit rate 0.97% among 220,000; AID 1021;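 active = compounds that cut the binding signal by more than half at the single screening dose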;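 also: His-tagged Mcl-1 with europium anti-His antibody binding Bid BH3 peptide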
p47phox inh – p47phox (human) inhibition. hit rate 0.53% among 220,000. p47phox/p22phox peptide binding, fluorescence polarization, 2 h. AID 1274. inhibition, % at 24.7 µM. P14598
Large screens that a line does not name were inactive; [ ] = remark or other dose.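 The calls were made as follows, unless noted: active = inhibition above about 30% (limit read from the data); inactive = the rest.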

Cc1sc(Cc2nc(O)cs2)nc1-c1ccccc1	none
O=C(CCO)c1ccc(O)cc1	14-3-3 Bad PPI 74.5, Mcl1 Noxa PPI 77.9
COc1cc2c(cc1OC)C(Nn1cnnc1)=NC1(CCCC1)C2	Mcl1 Bid PPI 91 (no result: Mcl-1 Bim block)
O=C(CC12CC3CC(CC(C3)C1)C2)NCC(c1ccc(F)cc1)N1CCOCC1 (stereo not given)	none
OCCNCCCOc1ccc(Cl)cc1Br	none
O=C(CSc1ncccn1)NCc1cccc(Cl)c1	none
COc1ccc(NC(=O)/C(C#N)=C\c2ccc(N3CCOCC3)o2)cc1	none
Cc1sc2ncn(/N=C/c3ccco3)c(=O)c2c1C	none (no result: Mcl-1 Bim block)
CC1CC2(C)Oc3ccccc3CC2C(C)C1CNCCCN(C)C (stereo not given)	none
O=C(CCOc1ccccc1)Nc1ccc([N+](=O)[O-])cc1	none
NC(=O)C1CCN(C(=O)COc2ccc(Nc3ccccc3)cc2)CC1	eIF4E-4G inh 96 (no result: Mcl-1 Bim block)
CCCCc1cc(=O)oc2cc(C)c(CN3CCCC3)c(O)c12	none
CCOC(=O)c1c(N)sc(=S)c2c1CCC2	Mcl1 Noxa PPI 56.6, Mcl1 Bid PPI 53.6
CCOC(=O)c1ccc2[nH]c3c(c2c1)CCCC3O (stereo not given)	p47phox inh 48
Cc1cccc(NC2=Nc3ccccc3N3C2=Nc2c(c(C)nn2-c2ccccc2)C3c2ccc(O)c(O)c2)c1 (stereo not given)	Mcl1 Noxa PPI 63
Cc1ccc(-c2cc(C(=O)OCC(=O)N(C)C3CCS(=O)(=O)C3)c3ccccc3n2)o1 (stereo not given)	Mcl1 Noxa PPI 78
O=C(Nc1cccc(-c2nc3cccnc3s2)c1)c1ccc(Cl)nc1	none (no result: Mcl-1 Bim block)
COc1ccc(CN2CCC(CO)(Cc3ccccc3C(F)(F)F)CC2)c(F)c1	none
COc1ccc(CCNC(=O)c2ccc3nc(-c4ccco4)c(-c4ccco4)nc3c2)cc1OC	Mcl1 Noxa PPI 99
CCOC(=O)c1c(C)[nH]c(C(=O)OCCOc2ccccc2C)c1C	14-3-3 Bad PPI 75[fluorescence artefact?]
CCOC(=O)c1sc(Nc2nc(OC)cc(OC)n2)nc1C	none (no result: p47phox inh)
Nc1ccc(S(=O)(=O)Nc2nccc(/C=C/c3ccc(Cl)cc3Cl)n2)cc1	none (no result: Mcl-1 Bim block)
CCOC(=O)c1c2ccc(OCC(=O)N/N=C/c3ccc(C)cc3)cc2n2ccccc12	Mcl1 Bid PPI 73
CN(C)c1ccc(NC(=O)C2CCCN(S(=O)(=O)c3ccccc3)C2)cc1 (stereo not given)	Mcl1 Noxa PPI 69
CCn1c(O)c(N=NC(=O)C(O)c2ccccc2)c2ccccc21 (stereo not given)	none (no result: Mcl-1 Bim block)
Cc1cccc(-c2nnc(SCC3CNC(=O)O3)n2-c2ccc(Cl)cc2)c1 (stereo not given)	eIF4E-4G inh 45
O=C(c1ccc2c(c1)OCO2)C1CCCN(C2CCN(CCc3ccccc3)CC2)C1 (stereo not given)	none
OCCCCNc1cccc2ccccc12	p47phox inh 42
Oc1ccc(C2=NNC(=NCc3ccc4c(c3)OCO4)SC2)c(O)c1	none
C=CCn1c(SCC(=O)Nc2sccc2C(N)=O)nc2ccc(Cl)cc2c1=O	Mcl1 Bid PPI 60.8
COc1cc([N+](=O)[O-])ccc1NC(=O)CN1CCOCC1	none
O=C1CS/C(=N\N=C\c2ccccc2Cl)N1CC1CC1	none (no result: Mcl-1 Bim block)
O=[N+]([O-])c1ccc(S(=O)(=O)N2CCN(Cc3c[nH]c4ccccc34)CC2)cc1	14-3-3 Bad PPI 79
N#C/C(=C/c1ccc(-c2ccc(S(N)(=O)=O)cc2)o1)c1nc2ccccc2s1	Mcl1 Bid PPI 53
Cc1onc(-c2ccccc2)c1C(=O)OCC(=O)NCc1ccc(F)cc1	none
Cc1nnc(SCc2nc3sc(C(=O)O)c(C)c3c(=O)[nH]2)s1	none (no result: Mcl-1 Bim block)
Cc1ccc(NC(=O)Cn2cccc2)cc1C	none
O=C(C1CCCN(Cc2ccccc2)C1)N1CCc2ccccc2C1 (stereo not given)	14-3-3 Bad PPI 78
